Reference: PubChem BioAssay
Activity calls are given as the source filed them. Unless noted, the rule behind the calls is not given here.

How the values were obtained:
[1] = system: Wnt5a (protein binding on small-molecule microarray); assay: Wnt5a binders on small-molecule microarray, primary screen, biophysical, 635/667 nm fluorescence (AID 1142); conditions: 635 nm fluorescence, higher = more signal;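 note: fluorescence read at 667 nm with signal to noise per printed feature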
[2] = cell viability in Huh7 cells, primary screen, cytotoxicity control for HCV replication inhibitor project, CellTiter-Glo luminescence, basal, 48 h (AID 1143); conditions: Huh7 HCV replicon, higher = more signal, called active from +8 up or from −8 down;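 note: Huh7 hepatoma cells carrying a hepatitis C replication reporter with no stimulus; test concentration not given here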
[3] = P. aeruginosa biofilm formation inhibitors, primary screen, PAO1 strain, BacTiter-Glo luminescence, LB-PBS (AID 1144); conditions: 12 h, higher = more signal
[4] = CREB reporter modulators without forskolin, primary screen, cell-based, PC12, CRE-LacZ reporter, unstimulated (AID 1145); conditions: no forskolin, luminescence, 4.5 h, higher = more signal, called active from +8 up or from −8 down
[5] = CREB reporter modulators under forskolin, primary screen, cell-based, PC12, CRE-LacZ reporter, forskolin-stimulated (AID 1146); conditions: luminescence, 4.5 h, higher = more signal, called active from +8 up or from −8 down;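 note: PC12 cells with 6xCRE LacZ reporter stimulated by forskolin 10 µM; beta-galactosidase reporter signal reflecting CREB driven transcription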
[6] = target: Streptavidin (Streptomyces avidinii) (UniProt P22629); assay: streptavidin binders on small-molecule microarray, primary screen, artefact control for SMM compound annotation, biophysical, 635/667 nm fluorescence (AID 1147); conditions: streptavidin binding, higher = more signal;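 note: signal reflects streptavidin binding to arrayed compounds as a control protein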
[7] = small-molecule binders of probe aInhba, primary screen, biochemical, small-molecule microarray, 635/667 nm fluorescence (AID 1148); conditions: higher = more signal;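 note: score merges 667nm spot fluorescence with signal-to-noise for antibody binding to printed compounds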
[8] = target: Torsin-1A (Homo sapiens) (UniProt O14656); assay: torsin A binders from cell lysate, primary screen, small-molecule microarray, wild-type, 635/667 nm (AID 1149); conditions: COS7 hTOR1A-WT lysate, 635 nm fluorescence, higher = more signal
[9] = target: Torsin-1A (Homo sapiens) (UniProt O14656); assay: small-molecule binders of mutant TOR1A in lysate, primary screen, cell lysate, small-molecule microarray, COS7 lysate, 635/667 nm fluorescence (AID 1150); conditions: COS7 hTOR1A mutant lysate, 635 nm fluorescence, higher = more signal;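 note: score pools 667 nm emission and signal to noise measuring lysate protein binding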
[10] = system: Sonic hedgehog protein (Shh); assay: small-molecule binders of Shh protein, primary screen, biochemical, small-molecule microarray, 635/667 nm fluorescence (AID 1151); conditions: small-molecule microarray binding, 635 nm fluorescence; higher = more signal;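 note: Shh protein binding to compounds spotted on small-molecule microarray slides; score combines spot fluorescence intensity with signal-to-noise across triplicate slides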

Chain of Torsin-1A (Homo sapiens) (O14656 whole entry, looked up): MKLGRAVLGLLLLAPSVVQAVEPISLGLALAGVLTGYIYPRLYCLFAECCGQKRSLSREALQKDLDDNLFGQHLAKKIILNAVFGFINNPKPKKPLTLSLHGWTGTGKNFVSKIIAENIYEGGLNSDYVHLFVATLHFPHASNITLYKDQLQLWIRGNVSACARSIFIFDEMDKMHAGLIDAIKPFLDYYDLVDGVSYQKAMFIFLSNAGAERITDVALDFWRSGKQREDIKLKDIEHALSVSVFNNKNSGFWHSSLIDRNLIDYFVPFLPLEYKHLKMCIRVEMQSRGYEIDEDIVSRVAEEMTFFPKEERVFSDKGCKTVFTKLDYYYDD
Chain of Streptavidin (Streptomyces avidinii) (P22629 whole entry, looked up): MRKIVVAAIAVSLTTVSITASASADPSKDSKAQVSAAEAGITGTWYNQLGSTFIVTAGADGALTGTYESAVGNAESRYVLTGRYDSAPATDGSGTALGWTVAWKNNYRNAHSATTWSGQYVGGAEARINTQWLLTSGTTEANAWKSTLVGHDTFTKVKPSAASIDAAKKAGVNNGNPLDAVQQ

SMILES	composite z-score [1]	z-score [2]	z-score [3]	z-score [4]	z-score [5]	composite z-score [6]	composite z-score [7]	composite z-score [8]	composite z-score [9]	composite z-score [10]
CC(=O)NCCCC[C@@H]1NC(=O)[C@@H]2C[C@H](C(=O)NCc3ccc(F)cc3)[C@H](c3cccc(OCCO)c3)N2C1=O	0.0719	-0.608 (inactive)	-0.225 (inactive)	0.537 (inactive)	0.517 (inactive)	-0.454	-0.0209	0.544	1.05	1.8
COCCOC(=O)N1C(=O)[C@@]2(c3cc(C#CCNC(N)=O)ccc31)[C@H](c1ccccc1OCCO)N1[C@H](c3ccccc3)[C@H](c3ccccc3)OC(=O)[C@H]1[C@@H]2C(=O)NC[C@H](O)c1ccccc1	0.439	-0.429 (inactive)	-0.209 (inactive)	-1 (inactive)	0.172 (inactive)	0.903	-0.0375	0.834	0.525	1.87
CCOC(=O)C1=C[C@@H](c2ccccc2)N(S(=O)(=O)c2ccc(C)cc2)[C@H]1c1ccc(F)cc1	0.0679	-3.77 (inactive)	0.449 (inactive)	-0.826 (inactive)	-0.552 (inactive)	0.95	0.225	0.347	0.431	0.488
C=C(CCCC)/C(=C/C[C@H](OC(=O)c1ccncc1)c1cccc(OCCO)c1)c1cc(C(=O)OC)ccc1OC	0.84	-5.25 (inactive)	-0.536 (inactive)	6.81 (inactive)	-0.802 (inactive)	0.396	-0.0695	0.349	0.458	1.61
CC[C@@H]1C=C(C(=O)O)[C@H](c2ccccc2)N1S(=O)(=O)c1ccc([N+](=O)[O-])cc1	-0.0781	-0.979 (inactive)	-0.667 (inactive)	-0.873 (inactive)	0.403 (inactive)	0.698	-0.128	0.802	0.717	-0.335
C=CCC(OC(C)=O)[C@@H]1[C@@H](N(Cc2cccc3ccccc23)C(=O)c2ccc(C)cc2)c2cc(OCCCO)ccc2N1C(=O)c1ccc(-c2ccccc2)cc1 (stereo not given in full)	-0.0459	-0.552 (inactive)	0.528 (inactive)	0.455 (inactive)	0.289 (inactive)	0.425	-0.0719	0.0621	-0.213	0.0891
COc1ccc([Si](C)(C)[C@@H]2[C@@H](CC(=O)N(CCO)Cc3ccccc3)O[C@]3(C(=O)N(Cc4cccc(N5CCC5=O)c4)c4ccccc43)[C@H]2C)cc1	0.0348	-5.72 (inactive)	0.765 (inactive)	0.236 (inactive)	0.398 (inactive)	-0.287	0.0301	0.0525	-0.009	1.81
COc1cc2c(cc1OC)CN(C(=O)[C@H]1[C@@H]3C(=O)O[C@@H](c4ccccc4)[C@@H](c4ccccc4)N3[C@@H](c3ccc(O)cc3)[C@]13C(=O)Nc1ccc(C#CC4(O)CCCCCC4)cc13)CC2	0.723	-0.715 (inactive)	-0.785 (inactive)	0.425 (inactive)	0.603 (inactive)	2.42	0.472	0.601	1.36	1.39
CN1C(=O)C2C=CC(C(O)C3CC=CCC3)N(Nc3ccccc3)C2C1=O (stereo not given)	0.521	0.758 (inactive)	-0.269 (inactive)	-0.333 (inactive)	0.0874 (inactive)	0.505	0.208	0.664	1.06	1.57
CCOC(=O)C1=CC[C@@H](c2ccccc2)N(S(=O)(=O)c2ccc(C)cc2)[C@H]1C	0.532	-4.32 (inactive)	0.165 (inactive)	-0.0137 (inactive)	-0.664 (inactive)	1.85	-0.153	1.41	1.25	0.747
COc1ccc(C(O)C2C=CC3C(=O)N(C)C(=O)C3N2N2CCCCC2)cc1OCc1ccccc1 (stereo not given)	0.0847	0.135 (inactive)	-0.314 (inactive)	0.433 (inactive)	-0.342 (inactive)	0.701	-0.0332	0.0884	0.836	-0.282
COC(=O)[C@H]1[C@@H]2COc3ccccc3[C@H]2N[C@H]1C(=O)OC	-0.0215	0.508 (inactive)	-0.411 (inactive)	2.13 (inactive)	-0.827 (inactive)	-0.142	-0.118	0.425	0.775	0.264
CC1CC/C=C\[C@H]2OC34C=CCN(Cn5nnc6ccccc65)C(=O)[C@H]3N(C(C)CO)C(=O)[C@@H]4C2C(=O)O1 (stereo not given in full)	-0.501	0.349 (inactive)	-0.182 (inactive)	-1.03 (inactive)	-0.542 (inactive)	-0.465	-0.0675	-0.276	-1	-0.362
C=C(C)[C@@H]1CC=C(C(O)C2C=CC3C(=O)NC(=O)C3N2Nc2ccccn2)CC1 (stereo not given in full)	0.742	0.715 (inactive)	-0.555 (inactive)	-0.14 (inactive)	0.621 (inactive)	0.717	0.093	1.1	0.705	2.28
C#CCCCON=C1C[C@@H](O)[C@@H](O)[C@@H]2[C@@H]3C(=O)N(Cc4ccc5c(c4)OCO5)C(=O)[C@@H]3CC[C@H]12	0.322	0.0582 (inactive)	0.448 (inactive)	-0.657 (inactive)	0.653 (inactive)	1.26	-0.261	0.572	0.267	1.42
COC(=O)[C@@]1(Cc2ccc(OC)cc2)[C@H]2c3cc(C(=O)N(C)C)n(Cc4ccc(C)c(F)c4F)c3C[C@H]2CN1C(=O)c1ccccc1	0.109	-1.49 (inactive)	-0.763 (inactive)	1.53 (inactive)	1.24 (inactive)	0.569	0.0179	-0.124	-0.0724	-1.09
NC(=O)NCC#Cc1ccc2c(c1)[C@]1(C(=O)N2)[C@H](c2ccccc2OCCO)N2[C@H](c3ccccc3)[C@H](c3ccccc3)OC(=O)[C@H]2[C@@H]1C(=O)N1CCN(c2ncccn2)CC1	-0.186	-4.21 (inactive)	-0.681 (inactive)	-0.0515 (inactive)	0.889 (inactive)	0.182	-0.0762	0.0759	0.272	0.831
CCCC=C(CCC)[C@@H](NS(=O)(=O)c1cccc(C(F)(F)F)c1)c1ccc(C(=O)OC)cc1	1.16	0.0804 (inactive)	-0.109 (inactive)	-0.182 (inactive)	-0.547 (inactive)	0.0276	1.43	0.258	-0.223	0.116
CC(c1ccccc1)C(O)C1C=CC2C(=O)N(C)C(=O)C2N1N(c1ccccc1)c1ccccc1 (stereo not given)	0.156	0.066 (inactive)	-0.131 (inactive)	0.443 (inactive)	0.696 (inactive)	0.377	0.153	0.18	0.426	-0.586
O=C(CS)NCCCCCCNC(=O)[C@@H]1C[C@@H]2C(=O)N[C@@H](Cc3ccccc3)C(=O)N2[C@@H]1c1ccc(O)cc1	0.588	-0.345 (inactive)	-0.75 (inactive)	-0.537 (inactive)	-0.835 (inactive)	0.226	0.0503	1.12	1.14	1.86
CCOC(=O)C1=CC[C@@H](c2ccc(-c3ccc(OCc4ccccc4)cc3)c(OC)c2)N(S(=O)(=O)c2ccc(C)cc2)[C@H]1c1ccccc1	0.0858	-2.32 (inactive)	-1.05 (inactive)	-0.489 (inactive)	0.1 (inactive)	1.67	0.119	0.277	0.518	1.15
C=CC[C@]1(C(=O)O)N=C(c2ccc(OCCCO)cc2)O[C@H]1c1ccccc1N=[N+]=[N-]	0.477	-0.426 (inactive)	1.09 (inactive)	0.629 (inactive)	-1.32 (inactive)	1.27	-0.026	0.0545	0.125	-0.373
COc1ccc([Si](C)(C)[C@@H]2[C@@H](CCO)O[C@]3(C(=O)N(Cc4ccc(NC(=O)[C@H](C)O)cc4)c4ccccc43)[C@H]2C)cc1	0.186	-8.04 (active)	-0.261 (inactive)	18.4 (active)	-1.12 (inactive)	0.458	-0.0471	0.504	0.392	0.599
CCOC(=O)C[C@H]1[C@H](OC(=O)Cc2ccc3c(c2)OCO3)[C@@H](NC(=O)c2ccc3ccccc3c2)c2cc(OCCCO)ccc2N1C(=O)Cc1ccc(OC)cc1	-0.0175	-0.602 (inactive)	-0.0536 (inactive)	4.83 (inactive)	0.135 (inactive)	0.348	0.386	0.242	0.485	0.673
C=C[C@H](OC)[C@@H](OC(=O)Nc1ccc(SC)cc1)c1ccc(O)c(F)c1	0.418	-0.731 (inactive)	-0.782 (inactive)	5.83 (inactive)	-0.362 (inactive)	-0.174	-0.0695	0.373	0.23	1.6
C=CCC(OC(C)=O)[C@@H]1[C@@H](N(Cc2cccc3ccccc23)C(=O)Cc2ccc(F)cc2)c2cc(OCCCO)ccc2N1C(=O)Cc1ccc2ccccc2c1 (stereo not given in full)	-0.0893	-0.288 (inactive)	-0.688 (inactive)	-0.36 (inactive)	1.17 (inactive)	-0.11	-0.101	-0.52	0.169	0.332
